Results: the supplement of paper PMC9254222
In all, about 1,100 compounds were measured (“Wnt reporter firefly/Renilla luciferase ratio relative to plate median”: median about 1.1, highest 2% from about 1.6 on). Many of the other results were omitted from the sample, so the highest values are more common in it than they were.

Test system: HEK293T (UBE3A T485A transfected, BAR Wnt reporter)
Assay: Wnt reporter firefly/Renilla luciferase ratio relative to plate median (fold (linear ratio)); higher = more Wnt/beta-catenin reporter activation
Settings: 24 h
Method in brief: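 Chemicals were robotically dosed at 0.01–100 uM for 24 h onto HEK293T cells, starting four hours after transfection with a BAR firefly luciferase Wnt reporter, TK-Renilla and an expression plasmid. The cells had been plated at 4500 cells/well in DMEM with 10% FBS at 37°C and 5% CO2. Following a Dual-Glo luciferase readout, the firefly/Renilla ratio served as the Wnt activity measure and raw Renilla as the cell health measure, both median-centred on each plate. Each value is the mean of four biological replicates.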

Row | SMILES | Wnt reporter firefly/Renilla luciferase ratio (concentration: 0.1 uM) | Wnt reporter firefly/Renilla luciferase ratio (concentration: 1 uM) | Wnt reporter firefly/Renilla luciferase ratio (concentration: 10 uM) | Wnt reporter firefly/Renilla luciferase ratio (concentration: 100 uM) | Wnt reporter firefly/Renilla luciferase ratio (concentration: 0.01 uM)
1 | c1ccc2ccccc2c1 [Naphthalene] | 1.17 | 1.18 | 1.32 | 1.48 | –
2 | O=C(O)c1cn(C2CC2)c2cc(N3CCNCC3)c(F)cc2c1=O [Ciprofloxacin] | 0.853 | 1.01 | 0.882 | 1.74 | 0.979
3 | OCC(CO)(CO)CO [Pentaerythritol] | 1.18 | 1.51 | 1.13 | 1.27 | –
4 | C#CCOC(=O)[C@@H](C)Oc1ccc(Oc2ncc(Cl)cc2F)cc1 [Clodinafop-propargyl] | 1.37 | 1.14 | 1.25 | 0.479 | 1.28
5 | CC(C)(c1ccc(O)cc1)c1ccc(O)cc1 [Bisphenol A] | 1.13 | 1.05 | 0.924 | 0.302 | 1.09
6 | CN1C(=O)CC[C@H]1c1cccnc1 [Cotinine] | 0.928 | 0.981 | 1.03 | 1.13 | –
